Screening results deposited in PubChem BioAssay by National Center for Advancing Translational Sciences (NCATS).
An excerpt weighted towards active compounds, which were near 10% of everything screened.
G9a inh: qHTS Assay for Inhibitors of Histone Lysine Methyltransferase G9a; 350,000 compounds, 8.8% hits; AID 504332, 2011; Histone-lysine N-methyltransferase EHMT2 (Homo sapiens), Q96KQ7; Potency, µM (highest dose often 102 µM), for inactives: top-dose activity, negative = inhibition, most hits filed as inhibitors; G9a H3K9 monomethylation, AlphaScreen, 2 h; note: potency is the fitted concentration of half-maximal effect; % is set by controls: 0 for no effect and ±100 for the full control effect; nearly all actives have a fitted effect of over 75% in size
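Quantitative HTS format: methyltransferase activity on a biotin-tagged H3K9 peptide is measured by AlphaScreen, using a rabbit anti-monomethyl-H3K9 antibody with streptavidin donor and anti-IgG acceptor beads. Final levels are 20 nM enzyme, 500 nM peptide, 20 uM SAM; 2 h RT.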
HP1b chromo inh: HTS for Inhibitors of HP1-beta Chromodomain Interactions with Methylated Histone Tails. AlphaScreen HP1-beta / biotin-H3K9me3 peptide binding. 390,000 compounds, 0.56% hits. Potency, µM (series often up to 114 µM), inactives show top-dose activity change, negative = inhibition, usual class: inhibitors. Chromobox protein homolog 1 (Homo sapiens), P83916; note: potency is the fitted concentration of half-maximal effect; nearly all actives have a fitted effect of over 70% in size
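AlphaScreen: HP1-beta (50 nM) preformed 30 min with biotin-H3(1-18)K9me3 peptide (50 nM) in PBS pH 7.4, 0.01% Tween-20. Compound added for 30 min at RT, then streptavidin donor/nickel chelate acceptor beads (10 ug/mL) for 30 min.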
JMJD2A Tudor inh: qHTS Assay for Inhibitors of JMJD2A-Tudor Domain. AID 504339, 2011. 390,000 compounds, 4.4% hits. AlphaScreen JMJD2A-Tudor / H3K4me3 peptide binding. Potency, µM (highest dose often 114 µM), for inactives: at the highest dose activity change, negative = inhibition, hits mostly inhibitors. Lysine-specific demethylase 4A (Homo sapiens), O75164; note: potency is the fitted concentration of half-maximal effect; % is set by controls: 0 for no effect and ±100 for the full control effect; nearly all actives have a fitted effect of over 50% in size
CtBP-E1A blk: qHTS Assay for Inhibitors of the CtBP/E1A Interaction. CtBP / adenovirus E1A interaction (AlphaScreen). AlphaScreen GST-E1A/His-CtBP binding, 1536-well; active compounds read low. activity change, % (no concentration beside the values). 340,000 compounds, 0.49% hits. AID 651724, 2012; in the data active = activity change below about -65%; inconclusive = mostly about -30% to -63%; note: % is set by controls: 0 for no effect and ±100 for the full control effect
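In 5 uL wells, 23 nL compound meets equimolar GST-E1A and His-CtBP (5X stock 125 nM each) for 2 h, 37 °C. Beads (5X, 50 ug/mL) then 1 h, 37 °C, dark.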
BAZ2B block: qHTS Assay for Inhibitors of BAZ2B; 360,000 compounds, 4.4% hits; AID 504333, 2011; AlphaScreen BAZ2B-H3K14Ac peptide displacement; Potency, µM (highest dose often 114 µM), inactives show top-dose activity change, negative = inhibition, actives largely listed as inhibitors; Bromodomain adjacent to zinc finger domain protein 2B (Homo sapiens), Q9UIF8; note: potency is the fitted concentration of half-maximal effect; % is set by controls: 0 for no effect and ±100 for the full control effect; nearly all actives have a fitted effect of over 60% in size
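BAZ2B (50 nM) with biotin-H3(5-23)K14Ac peptide (50 nM) in PBS pH 7.4, 0.01% Tween-20, preformed 30 min, then compound 30 min at room temperature; top concentration 110uM. AlphaScreen streptavidin donor/nickel chelate acceptor beads (10 ug/mL final), 20 min dark, signal read.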
Six1-Eya2 blk: qHTS Assay for Inhibitors of the Six1/Eya2 Interaction. activity change, % (no concentration beside the values). AlphaScreen GST-Six1/His-Eya2 binding, biochemical; active compounds read low. 360,000 compounds, 0.56% hits. Homeobox protein SIX1 (Homo sapiens) + Protein phosphatase EYA2 (Homo sapiens), …. AID 651725, 2012; in the data active = activity change below about -65%; inconclusive = mostly about -30% to -63%; note: % is set by controls: 0 for no effect and ±100 for the full control effect
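AlphaScreen luminescence read after one hour at 37 °C in darkness. Pin-transferred compounds met GST-Six1 and His-Eya2 protein (5X stock 250 nM/500 nM) plus glutathione donor and Ni-chelate acceptor beads (5X, 50 ug/mL).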
* marks the source's active call; other numbers are inactive results; ? = inconclusive; nt = not tested or not shown; ! = not confirmed by another sample; [ ] = another dose, or the depositor's remark. Unless noted, calls come from the whole dose curve; as a rule, active = well fitted inhibition curve with a large enough effect; inconclusive = small, poorly fitted or top-dose-only effect; inactive = no such curve, though single readings can be large or run the other way.

SMILES	G9a inh	HP1b chromo inh	JMJD2A Tudor inh	CtBP-E1A blk	BAZ2B block	Six1-Eya2 blk
COc1ncc2nc(-c3cn(C)c4ccccc34)c(=O)n(CCc3ccccc3)c2n1	14%[0.501 µM]	nt	nt	nt	nt	nt
O=C(CNC(=O)C1CCCCC1)OCC(=O)c1ccc([N+](=O)[O-])cc1	nt	23%[57 µM]	-13%[57.1 µM]	nt	nt	nt
COC(=O)C1CCN(C(=O)COC(=O)c2ccc3[nH]c4c(c3c2)CCCC4)CC1	50µM*	?	?	-4	?	-13
COCCCn1c(C)cc(C(=O)COC(=O)C23CC4CC(CC(O)(C4)C2)C3)c1C	1%	8%	-18%	7	12%	0
O=C(COc1ccc(F)cc1Cl)Nc1nc(-c2ccccn2)cs1	?	nt	nt	nt	10%	nt
O=C(Nc1ccc2oc(-c3cccnc3)nc2c1)c1ccc(-c2ccccc2)o1	11µM*	-20%	?	nt	?	nt
COc1ccc2nc(C)c(C(=O)OCCN(C)C)cc2c1	50µM*	nt	nt	nt	5%	nt
CCCCN(C(=O)C1CC(=O)N(CCc2ccc(OC)c(OC)c2)C1)c1c(N)n(CCCC)c(=O)[nH]c1=O (stereo not given)	16µM*	18%	-4%	-20	-23%	5
C=C(C)c1cccc(C(C)(C)NC(=O)NC2CC(C)(C)NC(C)(C)C2)c1	5%	17%	-10%	-4	-2%	-3
CC(NC(=O)C(=O)N1CCCCC1)C(c1cccs1)N1CCN(c2ccc(F)cc2)CC1 (stereo not given)	?	15%	-30%	0	?	-3
N#CC(C#N)=C1C=CC=CN1/C(=C\c1ccco1)C(=O)c1ccc(Br)cc1	11µM*	-9%	?	-14	?	-8
CC(CS(=O)(=O)c1ccc2c(c1)NC(=O)CS2)C(=O)NCc1ccccc1Cl (stereo not given)	?	13µM*	25µM*	-5	14µM*	?
CN1CCC(N(C)S(=O)(=O)c2ccc(NC(=O)COc3ccc(F)cc3)cc2)CC1	11µM*	3%	-20%	-4	?	-1
COc1cc(/C=N/NC(=O)c2cc(-c3cccn3C)n[nH]2)cc(OC)c1OC	nt	-32%	?	-75*	40µM*	-67*
O=C(CC1OC(=O)c2ccccc21)Nc1ccc(Cl)c(S(=O)(=O)N2CCCCC2)c1 (stereo not given)	14µM*	3%	-22%	-1	1%	-10
CCOc1ccccc1Nc1sc(C(=O)c2ccccc2)c(N)c1C(=O)NCCc1ccccc1	?	34%	-34%	nt	-2%	nt
S=c1[nH]nc(-c2ccccc2)n1/N=C/c1cccs1	0.56µM*	-10%	18µM*	6	-38%	-5
CN(CCc1ccccn1)c1ccccc1	nt	-20%	-29%	-14	nt	-24
COc1ccc(CC(=O)NNC(=S)NCC2CC2)cc1OC	nt	45%	-1%	4	0%	3
CC1(C)C(=O)Nc2ccccc2N1C(=O)COC(=O)c1cccc(O)c1	nt	6%	?	0	nt	-2
O=S1(=O)c2ccccc2N(Cc2ccc(F)cc2)c2ccccc21	0%[59 µM]	-15%	-23%	nt	-5%	nt
O=C1NC(=Nc2ccccc2)S/C1=C/c1cccs1	?	6%	?	nt	nt	-11
CCCN(CCC)CCNc1c(N2CCN(C(=O)OCC)CC2)c(=O)c1=O	79µM*	22%	0%	4	8%	7
CCSc1ncc(Cl)c(C(=O)N(Cc2ccccc2)c2ccc(OC)cc2)n1	21%[59 µM]	47%	3%	nt	7%	nt
Cc1ccc(Cl)cc1NC1=C/C(=N\S(=O)(=O)c2cccs2)c2ccccc2C1=O	8.9µM*	4µM*!	2.8µM*	-78*	10µM*	-74*!
SMILES	G9a inh	HP1b chromo inh	JMJD2A Tudor inh	CtBP-E1A blk	BAZ2B block	Six1-Eya2 blk
Cc1ccc(C)c(S(=O)(=O)N2CCCOC2CNC(=O)C(=O)NCCc2ccccc2)c1 (stereo not given)	?	31%	-6%	3	-16%	0
Cc1cccc(N2CCN(C(=O)C3CCN(Cc4nc(-c5ccc(Cl)cc5)oc4C)CC3)CC2)c1C	-44%[59 µM]	21%	-11%	nt	-13%	nt
COc1ccc(CCNc2ncnc3c2c(-c2ccccc2)cn3-c2cccc(Cl)c2)cc1OC	-28%[59 µM]	11%	-32%	nt	-38%	nt
CSCC[C@H](NC(=O)C(C)(C)Oc1ccc(Cl)cc1)c1nc2ccccc2[nH]1	-48%[59 µM]	22%	6%	nt	-23%	-5
CSc1ccccc1NC(=O)CN(C)C(=O)Cn1c(=O)oc2ccccc21	50µM*	-5%	-8%	4	11%	4
COc1ccc(-c2cc(=O)oc3cc(OC(C)C(=O)O)ccc23)cc1 (stereo not given)	-5%[59 µM]	17%	-21%	-7	-39%	-8
CCN(CC)CCC(=O)Nc1cccc2c1C(=O)c1ccccc1C2=O	40µM*	-23%	?	-28	?	-27
Cc1ccc(Cl)cc1N1CCN(C(=O)c2cnn(-c3ccc(Cl)cc3)c2C2CCNCC2)CC1	8.9µM*	30%	-28%	nt	?	nt
CCOC(=O)N1CCC(NCCNC(=O)c2cccs2)CC1	?	?	1.8µM*	6	79µM*	2
COc1ccc(-n2c(-c3ccc(C)cc3)cc3c2CC(C)(C)CC3=O)cc1Cl	10µM*	?	32µM*	nt	5µM*	nt
COc1ccccc1C(=O)NC(CCSC)C(=O)OCC(=O)NC(=O)NCc1ccco1 (stereo not given)	-9%[59 µM]	-12%	?	3	50µM*	-5
CC(C)(C)C(=O)Nc1ccccc1C(=O)NCCCn1ccnc1	-3%	24%	50µM*	-23	18µM*	?
Cc1ccc(-n2c(CCC(=O)O)ccc2-c2cccs2)cc1Cl	13µM*	1%	?	nt	?	nt
COc1cccc(/C=N/NC(=O)c2cc(-c3cccn3C)n[nH]2)c1O	?	-37%	?	-90*	?	-90*
Cc1cc(C(=O)OCC(=O)N2CCc3ccccc32)c(C)o1	20%[59 µM]	18%	11%	4	10%	-3
COc1ccc(N2CCN(C(=O)C3CCCN(c4ncnc5c4nc4n5CCCCC4)C3)CC2)cc1 (stereo not given)	nt	-2%	?	-29	28µM*	-11
CCC(CC)COC(=O)C1=C(C)NC(=O)NC1c1ccc(N(C)C)cc1 (stereo not given)	16µM*	-10%	?	nt	?	-2
CCOC(=O)CCS(=O)(=O)c1nc(-c2ccccc2)cc(C(F)(F)F)n1	2.8µM*	68%	-7%	8	-4%	-14
